In the library only some 3.3% were active in any assay of this set; here they are far more common.
Gli-Sufu block – Gli-Sufu pathway antagonists, primary screen, luciferase luminescence, Sufu-KO-LIGHT cells, uHTS; Sufu-KO-LIGHT fibroblasts, Gli luciferase reporter luminescence; inhibition, % at 5 µM; 340,000 compounds, 0.74% hits;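 active = inhibition above about 55%, limit read from the data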
esBAF inh – Bmi1 luciferase reporter increase in mESCs, primary screen, esBAF inhibitor project, mouse ES cells, Bmi1 luciferase knock-in, single point. 350,000 compounds, 2% hits. reporter increase, % at 12.5 µM. 24 h; 100% = twice the neutral-well signal; in the data active = activation above about 40%; inconclusive = no clear call, values can overlap the other calls;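 note: a rise in the Bmi1 reporter signal indicates esBAF inhibition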
Jurkat NFkB inh – inhibitors of induced NF-kB luciferase reporter, primary screen, TCR NF-kB activation inhibitor project, cell-based, luminescence, uHTS. 330,000 compounds, 0.53% hits. inhibition, % at 4 µM. Jurkat, PMA/ionomycin-induced NF-kB luciferase reporter; in the data active = inhibition above about 50%
697 NFkB inh – inhibitors of PMA/ionomycin-induced NF-kB reporter, 697 cells, primary screen, B-cell NF-kB inhibitor project, cell-based, luminescence, uHTS | inhibition, % at 4 µM | 697 B-cell NF-kB luciferase reporter, 16 h | 330,000 compounds, 0.33% hits; in the data active = inhibition above about 35%
SMARCA2 act – SMARCA2 (BRM) function activators, primary screen, cell-based, luminescence, high throughput | activation, % at 9.1 µM | 370,000 compounds, 1% hits | MG213 cells, MMTV-luciferase reporter, dexamethasone, overnight; in the data active = activation above about 7.8%
Jurkat NFkB conf – PMA/ionomycin-induced NF-kB reporter inhibitors, Jurkat retest, confirmation, T-cell NF-kB inhibitor project, cell-based, luminescence, single concentration; shares compounds with Jurkat NFkB inh; Jurkat NF-kB luciferase, 16 h; inhibition, % at 4 µM; 2,700 compounds, 27% hits; AID 435020, 2010;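 active = inhibition reaching about 45% at 4 µM in either replicate, limit read from the data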
Numbers stand for hits.

Cc1ccc(O)c(NC(=O)Cc2ccc3ccccc3c2)c1 was read as Gli-Sufu block inactive, esBAF inh inactive, Jurkat NFkB inh 74, 697 NFkB inh inactive, SMARCA2 act inactive and Jurkat NFkB conf inactive.
For Cc1ccc(NC(=O)CCNC(=O)c2ccc(Cl)cc2)nc1 the results were Gli-Sufu block inactive, esBAF inh inactive, Jurkat NFkB inh inactive, 697 NFkB inh inactive and SMARCA2 act inactive.
For CC(C)NC(=O)C1CCN(S(=O)(=O)c2ccc(N3CCCC3=O)cc2)CC1 the results were Gli-Sufu block inactive, esBAF inh inactive, Jurkat NFkB inh 79, 697 NFkB inh inactive, SMARCA2 act inactive and Jurkat NFkB conf inactive.
`CCCCn1c(N)c(N(CC)C(=O)c2cc3c(s2)CCCCC3)c(=O)[nH]c1=O` gave Gli-Sufu block inactive, Jurkat NFkB inh inactive, 697 NFkB inh inactive and SMARCA2 act inactive.
COc1cccc(C(=O)NCCSc2ccc(C)cc2)c1 was read as Gli-Sufu block inactive, Jurkat NFkB inh inactive, 697 NFkB inh inactive and SMARCA2 act inactive.
For O=C(CS(=O)(=O)c1ccccc1)CS(=O)(=O)c1ccccc1 the results were SMARCA2 act inactive.
`Cc1cccc(S(=O)(=O)N[C@@H]2CC[C@@H](CCNS(=O)(=O)c3ccccc3F)O[C@H]2CO)c1` gave esBAF inh inactive.
`COc1cccc(N(C(=O)c2snc(C(N)=O)c2N)C(C(=O)NCC2CCCO2)c2cccs2)c1` (stereo not given) gave Gli-Sufu block inactive, esBAF inh inactive, Jurkat NFkB inh inactive, 697 NFkB inh inactive and SMARCA2 act inactive.
Screening COc1cccc(CNCCNC(=O)c2ccco2)c1OC returned Gli-Sufu block inactive, esBAF inh inactive, Jurkat NFkB inh inactive, 697 NFkB inh inactive and SMARCA2 act inactive.
CN(C)c1ccc(N=Nc2ccc(S(N)(=O)=O)cc2)cc1 was read as Gli-Sufu block inactive, esBAF inh inactive, Jurkat NFkB inh inactive, 697 NFkB inh inactive, SMARCA2 act inactive and Jurkat NFkB conf inactive.
C[C@H]1CN([C@@H](C)CO)C(=O)c2cc(NC(=O)NC3CCCCC3)ccc2O[C@H]1CN(C)Cc1ccc(C(F)(F)F)cc1 was read as esBAF inh inactive.
Screening COc1ccc(NC(=O)C(=O)NCC(c2ccco2)N2CCc3ccccc32)cc1 (stereo not given) returned Gli-Sufu block inactive, esBAF inh inactive, Jurkat NFkB inh 64.1, 697 NFkB inh inactive and Jurkat NFkB conf inactive.
COc1ccc(OC)c(-c2nnc3n2N=C(c2ccc(OC)c(OC4CCCC4)c2)CS3)c1 was read as Gli-Sufu block inactive, esBAF inh inactive, Jurkat NFkB inh 79, 697 NFkB inh inactive, SMARCA2 act inactive and Jurkat NFkB conf 63.
For Cc1ccc(CNS(=O)(=O)c2ccc(-c3cnc(C4CC4)o3)cc2)cc1 the results were Gli-Sufu block inactive, esBAF inh inactive, Jurkat NFkB inh inactive, 697 NFkB inh inactive and SMARCA2 act inactive.
`Cc1ccc2nc(CSc3nc(C)cc(C)c3C#N)[nH]c2c1` gave Gli-Sufu block inactive, esBAF inh inactive, Jurkat NFkB inh inactive, 697 NFkB inh inactive, SMARCA2 act inactive and Jurkat NFkB conf inactive.
`CC1CCN(C(=O)c2cc3c(ccc4ccccc43)o2)CC1` gave Gli-Sufu block inactive, Jurkat NFkB inh inactive, 697 NFkB inh inactive, SMARCA2 act inactive and Jurkat NFkB conf inactive.
For COc1ccc(Nc2nc3cc(C)ccc3cc2C#N)c(OC)c1 the results were Gli-Sufu block inactive, Jurkat NFkB inh 65.1, 697 NFkB inh inactive, SMARCA2 act inactive and Jurkat NFkB conf inactive.
COc1ccc(C(=O)N/C(=C/c2cccs2)c2nc3ccccc3[nH]2)cc1OC was read as Gli-Sufu block inactive, Jurkat NFkB inh inactive, 697 NFkB inh inactive and SMARCA2 act inactive.
`Cc1cc(C(=O)Nc2sc3c(c2C#N)CCC(C)C3)cs1` (stereo not given) gave Gli-Sufu block inactive, esBAF inh 52, Jurkat NFkB inh inactive, 697 NFkB inh inactive, SMARCA2 act inactive and Jurkat NFkB conf inactive.
O=C(C[C@H]1CC[C@H]2[C@@H](COC[C@@H](O)CN2S(=O)(=O)c2ccccc2F)O1)NCc1ccccc1F was read as esBAF inh inactive.
For C[C@@H]1CN([C@@H](C)CO)C(=O)c2cc(-c3ccc(C#N)cc3)cnc2O[C@H]1CN(C)CC1CCCCC1 the results were esBAF inh inactive.
`CO[C@@H]1CN(C)C(=O)c2cc(NC(=O)Nc3cccc(Cl)c3)ccc2OC[C@@H](C)NC[C@@H]1C` gave esBAF inh inactive.
For Cc1ccc(NC(=O)c2nc[nH]c2C(=O)NCCCCNC(=O)c2[nH]cnc2C(=O)Nc2ccc(C)cc2)cc1 the results were Gli-Sufu block inactive, esBAF inh inactive, Jurkat NFkB inh 50, 697 NFkB inh inactive, SMARCA2 act inactive and Jurkat NFkB conf inactive.
For CCOCCCNC(=O)c1cc(C)nn1-c1ccccc1 the results were Gli-Sufu block inactive, esBAF inh inactive, Jurkat NFkB inh inactive, 697 NFkB inh inactive and SMARCA2 act inactive.
`CC(C)c1ccc(NC(=O)c2csnn2)cc1` gave Gli-Sufu block inactive, esBAF inh inactive, Jurkat NFkB inh inactive, 697 NFkB inh inactive, SMARCA2 act inactive and Jurkat NFkB conf inactive.
Screening CC(=O)c1ccc(N2CCN(c3ccc(S(=O)(=O)NCCCN(C)C)cc3[N+](=O)[O-])CC2)cc1 returned Gli-Sufu block inactive, esBAF inh inactive, Jurkat NFkB inh inactive, 697 NFkB inh inactive and SMARCA2 act inactive.
Screening CC(=O)Nc1ccc(C(=O)Nc2cccc(S(=O)(=O)N(C)c3ccccc3)c2)cc1 returned Gli-Sufu block inactive, esBAF inh inactive, Jurkat NFkB inh inactive, 697 NFkB inh inactive and SMARCA2 act inactive.
For CCOC(=O)c1sc(NC(=O)c2ccc(Cl)s2)cc1C the results were Gli-Sufu block inactive, esBAF inh 62, Jurkat NFkB inh inactive, 697 NFkB inh inactive, SMARCA2 act inactive and Jurkat NFkB conf inactive.
Screening COc1ccc(C=O)cc1COc1ccc2c(c1)OCO2 returned Gli-Sufu block inactive, Jurkat NFkB inh 59, 697 NFkB inh inactive, SMARCA2 act inactive and Jurkat NFkB conf inactive.
`COC(=O)CCNC(=O)c1ccc2nc(Cc3ccc(OC)c(OC)c3)oc2c1` gave Gli-Sufu block inactive, esBAF inh inconclusive, Jurkat NFkB inh inactive, 697 NFkB inh inactive and SMARCA2 act inactive.
`C[C@@H]1CCCCO[C@H](CN(C)C)[C@H](C)CN([C@H](C)CO)C(=O)c2cc(NS(=O)(=O)c3ccccc3)ccc2O1` gave esBAF inh inactive.
Screening CCN(CC)S(=O)(=O)c1ccc(NC(=O)c2ccc(CN3CCOCC3)cc2)cc1 returned Gli-Sufu block inactive, esBAF inh inactive, Jurkat NFkB inh 58, 697 NFkB inh inactive, SMARCA2 act inactive and Jurkat NFkB conf 58.
Screening NC(N)=N/N=C/c1ccc(OS(=O)(=O)c2ccccc2)cc1 returned Gli-Sufu block inactive, esBAF inh inactive, Jurkat NFkB inh 50.1, 697 NFkB inh inactive, SMARCA2 act inactive and Jurkat NFkB conf inactive.

High-throughput results deposited in PubChem by several laboratories.
